Pf growth 96h – Primary qHTS for delayed death inhibitors of the malarial parasite plastid, 96 hour incubation | AID 504834, 2011 | 6.9% of 320,000 active | P. falciparum luciferase reporter growth, 96 h | Potency, µM (series often up to 28.7 µM), inactives show at the top dose activity change, negative = inhibition, most hits filed as inhibitors; note: potency is the fitted concentration of half-maximal effect; % is set by controls: 0 for no effect and ±100 for the full control effect
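P. falciparum expressing integrated firefly luciferase, in erythrocytes at 2% hematocrit, 0.05% parasitemia, incubated with compounds 96 h at 37 C, 5% CO2. Growth inhibition read as loss of luminescence; two-generation exposure targets delayed-death apicoplast inhibitors.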
SARS PLP yeast – qHTS of Yeast-based Assay for SARS-CoV PLP. 0.19% of 330,000 active. Potency, µM (series often up to 32.9 µM), for inactives: at the highest dose activity, positive = growth rescue, hits mostly activators. S. cerevisiae expressing SARS-CoV PLpro, growth rescue. AID 485353, 2010; calls by dose curve; note: potency is the fitted concentration of half-maximal effect; 0% is about no effect; nearly all actives have a fitted effect of over 55% in size
Pf growth 48h – Primary qHTS for delayed death inhibitors of the malarial parasite plastid, 48 hour incubation. P. falciparum luciferase growth in erythrocytes, 48 h. Potency, µM (series often up to 28.7 µM), for inactives: at the top dose activity change, negative = inhibition, actives largely listed as inhibitors. 5.9% of 310,000 active; note: potency is the fitted concentration of half-maximal effect; % is set by controls: 0 for no effect and ±100 for the full control effect
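Read-out is firefly luciferase luminescence from an integrated reporter in P. falciparum, so falling signal marks reduced parasite growth. Infected erythrocytes were at 2% hematocrit and 0.1% parasitemia (final) in Albumax-supplemented RPMI 1640.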
HCMV inh – qHTS Assay for inhibitors of the human cytomegalovirus (HCMV); HFF cells, HCMV-luciferase reporter, 72 h; active compounds read low; activity change, negative = inhibition, % at 57.5 µM; 4.5% of 410,000 active; AID 1259415, 2018; in the data active = activity change below about -60%; inconclusive = no clear call, values can overlap the other calls; inactive = above about -39%; note: % is set by controls: 0 for no effect and ±100 for the full control effect
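Human foreskin fibroblasts infected with luciferase-reporter HCMV at MOI 1 PFU/cell, compounds at two doses. Luciferase measured 72 h post infection; normalized to buffer-only basal and Salinomycin (10uM) controls.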
Sm TGR block – qHTS Assay for the Inhibitors of Schistosoma Mansoni Peroxiredoxins; Schistosoma mansoni thioredoxin glutathione reductase (TGR), Q962Y6; purified TGR, DTNB reduction, TNB absorbance 405 nm; Potency, µM (doses to about 114 µM), for inactives: top-dose activity change, negative = inhibition, most hits filed as inhibitors; 3% of 360,000 active; AID 485364, 2010; note: potency is the fitted concentration of half-maximal effect; % is set by controls: 0 for no effect and ±100 for the full control effect; nearly all actives have a fitted effect of over 60% in size
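TGR 20 nM + NADPH 100 uM (dispensed conc.), cpd preinc 15 min RT; start with NADPH (500 uM addition) then DTNB (15 mM addition). Kinetic TNB absorbance, 405 nm filter. Four-parameter Hill fit across titration.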
HCV inhibitor – qHTS Assay for Inhibitors of Hepatitis C Virus (HCV) | Huh7.5.1 HCVcc-Cre infection, luciferase reporter, 44 h | AID 651820, 2012 | Potency, µM (titrated, usually from 41.8 µM), without a hit: at the top dose activity change, negative = inhibition, hits mostly inhibitors | 3.4% of 340,000 active; note: potency is the fitted concentration of half-maximal effect; % is set by controls: 0 for no effect and ±100 for the full control effect
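Antiviral activity was scored by luciferase reporter output from cells infected with HCVcc-Cre (~0.5 moi) in presence of compound, 44 h infection period, cells seeded 1,000/well 4 h prior.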
* hit, by the source's call; [ ] = remark or other dose. Shown are actives, neighbours in structure and some others; about 15% of the full set was active somewhere. Unless noted, calls come from the whole dose curve; as a rule, active = well fitted curve in the direction sought with a large enough effect; inconclusive = small, poorly fitted or top-dose-only effect, or another doubt; inactive = no such curve, though single readings can be large; an effect the other way counts as inactive or inconclusive.

What do the screens show for `CN(C)c1nc(N)c([N+](=O)[O-])c(NCCO)n1`?
Pf growth 96h: -0.4%; SARS PLP yeast: 9.9%; Pf growth 48h: 19.8%; HCMV inh: 8.1; Sm TGR block: 5.0%; HCV inhibitor: 23.5%

Results for O=S(=O)(Nc1ccccn1)c1ccc(Cl)cc1 ?
SARS PLP yeast: 1.7%; Pf growth 48h: 0.5%; HCMV inh: 16.9; Sm TGR block: 3.8%; HCV inhibitor: -24.9%

How did Cc1ccc(CSCc2ccc(C(=O)NC3CC3)o2)cc1 do in these assays?
Pf growth 96h: inconclusive; SARS PLP yeast: -5.0%; Pf growth 48h: 1.17µM*; HCMV inh: 0.0; Sm TGR block: -5.0%; HCV inhibitor: -13.5%

What do the screens show for `CC(=O)Nc1nc(-c2ccccc2)nc(C)c1C(C)=O`?
Pf growth 96h: 1.85µM*; SARS PLP yeast: 2.6%; Pf growth 48h: 20.6%; HCMV inh: 15.6; Sm TGR block: -0.9%; HCV inhibitor: 6.5%

What do the screens show for `Cc1ccc(Cn2ccc(NC(=O)c3cc(-c4ccc(Br)cc4)on3)n2)cc1`?
Pf growth 96h: inconclusive; SARS PLP yeast: -6.0%; Pf growth 48h: 71.3%; HCMV inh: 62.0; Sm TGR block: -3.7%; HCV inhibitor: 1.6%

How did C[C@@H](C(=O)N1CCN(C(=O)OC(C)(C)C)CC1)n1cc(CCCN=C(NC(=O)OC(C)(C)C)NC(=O)OC(C)(C)C)nn1 do in these assays?
Pf growth 96h: 33.1%; SARS PLP yeast: 1.5%; Pf growth 48h: -11.9%; HCMV inh: 0.2; Sm TGR block: -16.4%; HCV inhibitor: -18.7%

What do the screens show for `Cc1cn2c(=O)cc(COC(=O)COc3ccc(C)c(C)c3)nc2s1`?
HCMV inh: 21.5; Sm TGR block: 22.2%

What do the screens show for `O=C(NN1C(=O)/C(=C/C=C/c2ccco2)SC1=S)c1ccccc1O`?
Pf growth 96h: 171.4%; SARS PLP yeast: -5.8%; Pf growth 48h: 76.2%; HCMV inh: -18.1; Sm TGR block: 2.82µM*; HCV inhibitor: -12.5%

Results for C#Cc1ccc([C@@H]2C=C(C(=O)OCC=C)O[C@H](OCc3ccc(CO)cc3)C2)cc1 ?
Pf growth 96h: inconclusive; SARS PLP yeast: -1.8%; Pf growth 48h: inconclusive; HCMV inh: -8.8; Sm TGR block: inconclusive; HCV inhibitor: inconclusive

What do the screens show for `CCOc1ccc(S(=O)(=O)N(C(=O)c2ccncc2)c2ccc3oc(C)c(C(=O)OC)c3c2)cc1`?
HCMV inh: -78.7*; Sm TGR block: 1.1%

Results for Cc1nc([N+](=O)[O-])c(C(=O)OCc2ccccc2)n1C ?
Pf growth 96h: inconclusive; SARS PLP yeast: 0.5%; Pf growth 48h: 45.4%; HCMV inh: -21.6; Sm TGR block: 0.6%; HCV inhibitor: -2.1%

What do the screens show for `O=C(NC(=O)c1ccccc1)Nc1cccc(S(=O)(=O)N2CCCCC2)c1`?
Pf growth 96h: inconclusive; SARS PLP yeast: 1.2%; Pf growth 48h: 30.1%; HCMV inh: -13.3; Sm TGR block: 7.5%; HCV inhibitor: 16.1%

How did O=c1[nH][nH]c2c([N+](=O)[O-])ccc(F)c12 do in these assays?
HCMV inh: -61.5*

How did CC(=O)c1c(C)[nH]c(C(=O)OCc2csc(CC(=O)Nc3ccccc3C)n2)c1C do in these assays?
SARS PLP yeast: 3.0%; HCMV inh: 24.8; HCV inhibitor: 4.47µM*

Results for O=C(O)c1ccc(CN2C[C@@H](CO)O[C@@H](n3cnc4c(NCc5ccco5)ncnc43)C2)cc1 ?
HCMV inh: -23.3

What do the screens show for `COc1ccc(C(=O)NC(C)CCc2ccccc2)cc1[N+](=O)[O-]` (stereo unspecified)?
Pf growth 96h: -6.4%; SARS PLP yeast: -0.4%; Pf growth 48h: -7.0%; HCMV inh: -5.9; Sm TGR block: 12.9%; HCV inhibitor: inconclusive

Results for COc1ccccc1NS(=O)(=O)c1cc(NC(=O)CCc2nc3ccccc3c(=O)[nH]2)ccc1C ?
Pf growth 96h: 10.4µM*; SARS PLP yeast: -1.1%; Pf growth 48h: inconclusive; HCMV inh: -23.8; Sm TGR block: -3.6%; HCV inhibitor: inconclusive

What do the screens show for `COC/C=C/C1=CC2=CC(=O)C(C)(OC(=O)c3cnc4ccccc4n3)C(=O)C2=CN1CCOC` (stereo unspecified)?
HCMV inh: -2.9; HCV inhibitor: 10.3%

What do the screens show for `Cc1ccc(NC(=O)CS(=O)Cc2nc(-c3ccc(C)cc3)oc2C)cc1` (stereo unspecified)?
Pf growth 96h: -51.3%; SARS PLP yeast: 4.0%; HCMV inh: -18.3; Sm TGR block: -22.5%; HCV inhibitor: -25.5%

Results for CCC(C)C(NC(=O)c1ccccc1NC(=O)c1ccc(OC)cc1)C(=O)NCCCn1ccnc1 (stereo unspecified) ?
Pf growth 96h: inconclusive; SARS PLP yeast: 3.4%; Pf growth 48h: inconclusive; HCMV inh: 10.3; Sm TGR block: -10.9%; HCV inhibitor: -21.5%

Results for FC(F)Sc1ccc(N=C2NN=C(c3ccc4c(c3)OCCO4)CS2)cc1 ?
Pf growth 96h: inconclusive; SARS PLP yeast: -2.0%; Pf growth 48h: inconclusive; HCMV inh: 2.3; Sm TGR block: -27.6%; HCV inhibitor: 10µM*

What do the screens show for `COC(=O)C(CC(=O)c1ccc(C)cc1)n1nc(C)cc1C` (stereo unspecified)?
Pf growth 96h: inconclusive; SARS PLP yeast: -1.2%; Pf growth 48h: 14.8%; HCMV inh: 29.2; Sm TGR block: 12.6µM*; HCV inhibitor: 0.2%

What do the screens show for `Cc1ccccc1NC(=O)Cc1nc(COC(=O)c2ccc([N+](=O)[O-])cc2)cs1`?
Pf growth 96h: 25.8%; SARS PLP yeast: 3.2%; Pf growth 48h: 17.8%; HCMV inh: -10.6; Sm TGR block: -2.7%; HCV inhibitor: -13.8%

How did CC(C)CC1Nc2ncnc(N3CCCCC3)c2N(Cc2ccccc2)C1=O (stereo unspecified) do in these assays?
Pf growth 96h: inconclusive; SARS PLP yeast: 3.0%; Pf growth 48h: 11.7µM*; Sm TGR block: -13.7%; HCV inhibitor: 8.8%

What do the screens show for `COc1ccc(N2CCN(C(=O)c3ccc(NS(=O)(=O)c4ccccc4)cc3)CC2)cc1`?
Pf growth 96h: -23.2%; SARS PLP yeast: -11.1%; Pf growth 48h: inconclusive; HCMV inh: -34.0; Sm TGR block: -9.2%; HCV inhibitor: -18.3%

Bioassay records as filed in PubChem.
